Measurements reported in the supplement of paper PMC5407854, “Inhibitor of ppGalNAc-T3-mediated O-glycosylation blocks cancer cell invasiveness and lowers FGF23 levels” (eLife, 2017).
Whole data set: some 1,700 compounds, median “T2 sensor activation Q score (MG/GFP ratio z-score vs DMSO controls)” near 0.3, cut for the highest 2% near 1.9. Shown is part of a subset that was picked to be rich in the highest values.

system: ppGalNAc-T2 sensor; experiment: T2 sensor activation Q score (MG/GFP ratio z-score vs DMSO controls) (SD units); higher = more sensor activation (inhibition of ppGalNAc-T2 glycosylation); conditions: HEK293 sensor cells; 10 µM; 6 h
Experimental: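 Cells were treated with compound at 10 uM for 6 h, then MG/GFP ratio was read by flow cytometry (10,000 cells per well, duplicate wells). Q = (R - R_neg)/SD_neg relative to DMSO vehicle controls; the signal rises when the glycosyltransferase is inhibited.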

SMILES | T2 sensor activation Q score
NC(=O)c1nc2c([nH]c1=O)CCCC2 | -0.85
CN1C(=C=Cc2cc(I)c(O)c(I)c2)C(C)(C)c2ccccc21 | 3.65
Oc1ccc(Cc2ccccc2Cl)c(O)c1 | 1.95
Cc1cnc2c(N)cc(C)c(C)c2c1 | 1.15
Oc1c(N=Nc2nn[nH]n2)ccc2ccccc12 | 3.6
CCOC(=O)/C=C/c1nc(C(=O)OCC)c(C)c(=O)[nH]1 | -0.1
S=c1cn[nH]c2ccccc12 | 0.55
Cc1ccc(NC(=O)NNC(=O)CSC2CCc3ccccc32)c(C)c1 (stereo unspecified) | -1.2
O=C(O)/C=C/C(=O)N1Cc2cc3ccccc3nc2C1 | -0.3
O=c1[nH]c(=S)c2ncn(-c3ccccc3)c2[nH]1 | -1.3
O=C(/C=C/c1ccccc1)CC(c1ccccc1)N1CCOCC1 (stereo unspecified) | -0.6
Cc1cc(N2CCOCC2)nc(N2CCOCC2)n1 | 0.15
N#Cc1c(N)nc(N)nc1Nc1ccc(Br)cc1 | 1.15
CC(C)NCC1CCc2cc(CO)c([N+](=O)[O-])cc2N1 (stereo unspecified) | -0.55
CCCCCOc1ccc(N2C(=O)C(C)CNC2=S)cc1 (stereo unspecified) | 0.7
Cc1c(COC(=O)NC(C)C)c(COC(=O)NC(C)C)c2n1CS(=O)(=O)C2 | -0.4
Oc1ccc(Cc2ccc(Cl)cc2)c(O)c1 | 1.3
S=c1[nH]c2ccccc2n2cccc12 | 1.1

SMILES | T2 sensor activation Q score
CSc1nc(N)c(C(=O)Nc2ccc([N+](=O)[O-])cc2)s1 | 0.05
COc1c(O)ccc2c1CN1CCc3cc4c(cc3C1C2)OCO4 (stereo unspecified) | -1.3
Nc1nc(SCc2ccccn2)c2ncn(C3OC(CO)C(O)C3O)c2n1 (stereo unspecified) | -0.15
Cc1nnc(-n2cccc2)s1 | 1.4
Cc1cccc(C(O)C(O)c2cccc(C)n2)n1 (stereo unspecified) | 0.55
COc1ccc(OC(=O)Nc2ccc([N+](=O)[O-])cc2OC)cc1 | 0.95
CCOP(=O)(OCC)/C(C#N)=C/c1ccc([N+](=O)[O-])cc1 | 2.3
O=C1c2ccccc2C(=Cc2cccnc2)c2ccccc21 | 0.2
CC[C@]1(O)C[C@@H]2CN(CCc3c([nH]c4ccccc34)[C@@](C(=O)OC)(c3cc4c(cc3OC)N(C)[C@H]3[C@@](O)(C(=O)OC)[C@H](OC(C)=O)[C@]5(CC)C=CCN6CC[C@]43[C@@H]65)C2)C1 | 2.05
CCN(CC)CCNc1c(C)cc(CO)c(Cl)c1C | 0.25
CCc1nc(N)nc(N)c1-c1ccc(N(C)Cc2ccccc2)c([N+](=O)[O-])c1 | -1.25
CN(C)c1nc(Cl)nc2c1nc(Cl)n2C1CCCCO1 (stereo unspecified) | 1.4
Cc1nc(SCC(=O)O)n[nH]1 | -1.55
CCCCSc1ncnc2[nH]ncc12 | 0.45
COc1ccc(Cc2nnc(SC)n2-c2ccc(F)cc2)cc1OC | 0.45
O=C(Nc1ccsn1)c1ccc(Cl)cc1Cl | 1.25
N#C/C(=C\c1c[nH]c2ccccc12)C(N)=O | 0.8
O=C1C2C3C=CC(O3)C2C(=O)N1Nc1ccccc1 (stereo unspecified) | 0.25
